Bioassay records as filed in PubChem.
JMJD2A Tudor – JMJD2A Tudor domain (human) inhibition; AlphaScreen JMJD2A-Tudor / H3K4me3 peptide binding; Potency, µM (series often up to 114 µM), inactives show at the top dose activity change, negative = inhibition, actives largely listed as inhibitors; 4.4% of 390,000 active; also: % is scaled to controls: 0 for no effect and ±100 for the full control effect; nearly all actives have a fitted effect of over 50% in size
HP1b binding inh – blocks HP1-beta chromodomain binding to methylated histone tails; AID 540317; Potency, µM (top dose mostly 114 µM), for the others: at the top dose activity change, negative = inhibition, usual class: inhibitors; P83916; 0.56% of 390,000 active; AlphaScreen HP1-beta / biotin-H3K9me3 peptide binding; also: nearly all actives have a fitted effect of over 70% in size
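AlphaScreen: HP1-beta (50 nM) preformed 30 min with biotin-H3(1-18)K9me3 peptide (50 nM) in PBS pH 7.4, 0.01% Tween-20. Compound added for 30 min at RT, then streptavidin donor/nickel chelate acceptor beads (10 ug/mL) for 30 min.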
BAZ2B inh – blocks human BAZ2B; Potency, µM (doses to about 114 µM), for inactives: top-dose activity change, negative = inhibition, actives largely listed as inhibitors; AID 504333; Q9UIF8; 4.4% of 360,000 active; AlphaScreen BAZ2B-H3K14Ac peptide displacement; also: % is scaled to controls: 0 for no effect and ±100 for the full control effect; nearly all actives have a fitted effect of over 60% in size
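AlphaScreen displacement: compounds (up to 110uM) incubated 30 min at room temperature with a preformed 50 nM BAZ2B/50 nM biotinylated H3K14Ac peptide complex in PBS pH 7.4 with Tween-20. Donor and acceptor beads at 10 ug/mL final added, 20 min light-protected before reading.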
Sfp PPTase inh – blocks B. subtilis Sfp PPTase activity | Biochemical Sfp PPTase activity, qHTS | Potency, µM, inactives show largest response in the series, negative = inhibition, most hits filed as inhibitors | 3.5% of 310,000 active;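 also: the enzyme is Sfp with the accession as filed and its product quenches rhodamine fluorescence; 0% = enzyme reaction without inhibitor and -100% = no enzyme wells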
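Compounds were incubated with enzyme (final 15 nM) for 15 min at room temperature before substrate addition started the reaction. Fluorescence at 525 nm excitation, 598 nm emission was recorded immediately and after 30 minutes.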
G9a block – G9a (human) methyltransferase inhibition. Q96KQ7. Potency, µM (titrated, usually from 102 µM), for inactives: at the top dose activity, negative = inhibition, usual class: inhibitors. G9a H3K9 monomethylation, AlphaScreen, 2 h. 8.8% of 350,000 active; also: % is scaled to controls: 0 for no effect and ±100 for the full control effect; nearly all actives have a fitted effect of over 75% in size
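Chemiluminescent proximity detection of H3K9 monomethylation, read after 10 min bead incubation in the dark. Reaction: 20 nM G9a, 500 nM biotin-H3K9 peptide, 20 uM SAM cofactor, 2 h, room temperature, following 15 min enzyme-compound preincubation.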
L3MBTL1 inh – L3MBTL1 (human) inhibition; Q9Y468; AlphaScreen L3MBTL1–H3K9me1 peptide binding; Potency, µM (titrated, usually from 57.1 µM), without a hit: top-dose activity, negative = inhibition, actives largely listed as inhibitors; 0.66% of 230,000 active; AID 485360; also: % is scaled to controls: 0 for no effect and ±100 for the full control effect; nearly all actives have a fitted effect of over 60% in size
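Read-out is AlphaScreen signal from streptavidin donor and nickel chelate acceptor beads (10 ug/mL final each) bridging L3MBTL1 (50 nM) and biotinylated K9-monomethylated H3(1-15) peptide (75 nM), after 30 min compound exposure at room temperature.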
Active calls of the source: *; [ ] = dose if it differs, or a comment. This is a sample that favours compounds with a hit; in the whole collection about 12% have one here. Calls follow the shape of the dose curve; as a rule, active = well fitted curve in the direction sought with a large enough effect; inconclusive = small, poorly fitted or top-dose-only effect, or another doubt; inactive = no such curve, though single readings can be large; an effect the other way counts as inactive or inconclusive. Potency is read from the fitted curve at half-maximal effect.

What do the screens show for `O=C(OCC(=O)N1N=C(c2ccc(Cl)cc2)CC1c1ccco1)c1ccco1` (centres undefined)?
JMJD2A Tudor: -28%; HP1b binding inh: 12%; BAZ2B inh: -28%; Sfp PPTase inh: -1%; G9a block: inconclusive; L3MBTL1 inh: -21%

What do the screens show for `COc1ccc2[nH]c(I)c(CCNC(C)=O)c2c1`?
Sfp PPTase inh: 11%

How did COc1ccc(-c2c(=O)n(OCc3ccccn3)c3ccccc3[n+]2[O-])cc1OC do in these assays?
JMJD2A Tudor: -30%; HP1b binding inh: -7%; BAZ2B inh: -4%; Sfp PPTase inh: -4%; G9a block: inconclusive; L3MBTL1 inh: 2%

What do the screens show for `CC(C)C[C@@H](C(=O)O)N(Cc1cccc(CN([C@@H](CC(C)C)C(=O)O)S(C)(=O)=O)c1)S(C)(=O)=O`?
JMJD2A Tudor: -23%; HP1b binding inh: 57%; BAZ2B inh: -10%; Sfp PPTase inh: 6%; G9a block: inconclusive; L3MBTL1 inh: 11%

What do the screens show for `CCOC(=O)C(=O)NNc1ccc(Cl)cc1`?
JMJD2A Tudor: 3%; HP1b binding inh: 32%; BAZ2B inh: -2%; Sfp PPTase inh: 2%; G9a block: inconclusive

How did N#Cc1ccc(OCC(=O)Nc2nc(-c3cccnc3)cs2)cc1 do in these assays?
JMJD2A Tudor: -20%; HP1b binding inh: 44%; BAZ2B inh: -3%; G9a block: 23%[12.7 µM]; L3MBTL1 inh: -12%

How did CCOC(=O)C1CCCN(S(=O)(=O)c2ccc3c(c2)CCN3C(=O)CC)C1 (centres undefined) do in these assays?
JMJD2A Tudor: -8%; HP1b binding inh: 26%; BAZ2B inh: -16%; G9a block: 1%[59 µM]

Results for Cc1ccc(-n2nc(C(=O)NN)c(C)c(C#N)c2=O)cc1Cl ?
JMJD2A Tudor: -23%; HP1b binding inh: 31%; BAZ2B inh: 0%; Sfp PPTase inh: -3%; G9a block: inconclusive

What do the screens show for `N#Cc1ccccc1S(=O)(=O)N1CCN(C(=O)c2cc3c(s2)CCC3)CC1`?
JMJD2A Tudor: inconclusive; HP1b binding inh: -17%; BAZ2B inh: inconclusive; G9a block: 35µM*; L3MBTL1 inh: inconclusive

How did Cc1ccnc(N2C(=O)c3cccc4c([N+](=O)[O-])ccc(c34)C2=O)c1 do in these assays?
JMJD2A Tudor: -25%; HP1b binding inh: 2%; BAZ2B inh: 5%; Sfp PPTase inh: -9%; G9a block: inconclusive; L3MBTL1 inh: -4%

How did CCOc1ccccc1NC(=O)C1=C(C)Nc2ncnn2C1c1ccccn1 (centres undefined) do in these assays?
JMJD2A Tudor: -12%; HP1b binding inh: 14%[57 µM]; BAZ2B inh: -11%; G9a block: 3%[59 µM]

How did O=C(NCc1ccc(CNC(=O)c2ccco2)cc1)c1ccco1 do in these assays?
JMJD2A Tudor: 7%; HP1b binding inh: 35%; BAZ2B inh: -9%; Sfp PPTase inh: 9%; G9a block: 44%

Results for COc1ccc(C2CC(c3ccccc3)Oc3cc(C)c(Cl)c(C)c32)cc1 (centres undefined) ?
JMJD2A Tudor: 5%; HP1b binding inh: 30%; Sfp PPTase inh: -2%

What do the screens show for `CCOC(=O)C1=C(C)NC(=O)NC1c1ccc(N(CC)CC)cc1` (centres undefined)?
JMJD2A Tudor: inconclusive; HP1b binding inh: 10%; BAZ2B inh: -37%; Sfp PPTase inh: 7%; G9a block: 45µM*

How did Cc1cc(C)cc(OCC(=O)Nc2nc(-c3cccnc3)cs2)c1 do in these assays?
JMJD2A Tudor: -14%; HP1b binding inh: inconclusive; BAZ2B inh: -5%; Sfp PPTase inh: 45µM*; G9a block: 10µM*

How did Cc1cccc(C(C)(C)C)c1OCCN1CCCC1 do in these assays?
JMJD2A Tudor: 4.5µM*; HP1b binding inh: inconclusive; BAZ2B inh: -9%; Sfp PPTase inh: -45%; G9a block: 25µM*; L3MBTL1 inh: -13%

What do the screens show for `Cc1ccc(-c2cc(C(=O)Nc3ccccc3C(N)=O)c3ccccc3n2)o1`?
JMJD2A Tudor: -36%; HP1b binding inh: 0%

How did Clc1ccc(N2CCN(c3ncnc4c3oc3ccccc34)CC2)cc1 do in these assays?
JMJD2A Tudor: -7%; HP1b binding inh: 2%; BAZ2B inh: 1%; Sfp PPTase inh: 11%; G9a block: -2%; L3MBTL1 inh: -3%

Results for COc1cc(CNCc2ccco2)cc(OC)c1O ?
JMJD2A Tudor: -6%; HP1b binding inh: 35%; BAZ2B inh: -4%; Sfp PPTase inh: 8%; G9a block: 71µM*; L3MBTL1 inh: 1%

Results for CC(C)c1ccc(CN2CCN(C(=O)CCl)CC2)cc1 ?
JMJD2A Tudor: -2%; HP1b binding inh: 39%; BAZ2B inh: -37%; Sfp PPTase inh: 9%; G9a block: inconclusive; L3MBTL1 inh: 6%

Results for NS(=O)(=O)c1ccc(CCNC(=O)CSc2nc3ccsc3c(=O)n2C2CC2)cc1 ?
JMJD2A Tudor: 1%; HP1b binding inh: 43%; BAZ2B inh: 15%; Sfp PPTase inh: -11%; G9a block: 71µM*; L3MBTL1 inh: 0%

Results for CCOC(=O)CSC1=C(C#N)C(c2ccccc2F)C(C(C)=O)=C(C)N1 (centres undefined) ?
JMJD2A Tudor: inconclusive; HP1b binding inh: 42%; BAZ2B inh: 8%; Sfp PPTase inh: 63µM*; G9a block: inconclusive; L3MBTL1 inh: -1%

Results for Cc1ccc(NC(=O)c2sccc2SCc2cccc(C(F)(F)F)c2)cc1 ?
JMJD2A Tudor: 52%; HP1b binding inh: 144%; BAZ2B inh: 52%; Sfp PPTase inh: 4%; G9a block: 25µM*; L3MBTL1 inh: 34%

What do the screens show for `Cn1c(CSCc2ccccc2)n[nH]c1=S`?
JMJD2A Tudor: 7.9µM*; HP1b binding inh: 12%; BAZ2B inh: -8%; Sfp PPTase inh: 12%; G9a block: 7.9µM*; L3MBTL1 inh: 7%

What do the screens show for `Cc1cccn2c(=S)[nH]nc12`?
JMJD2A Tudor: 2.8µM*; HP1b binding inh: 71µM*

How did COc1ccccc1N1CCN(/N=C/c2cccc(O)c2)CC1 do in these assays?
JMJD2A Tudor: -33%; HP1b binding inh: 6%; BAZ2B inh: 71µM*; Sfp PPTase inh: 12%; G9a block: -35%; L3MBTL1 inh: -28%

How did CC(C)(C)c1nc(SCC(=O)NCc2ccco2)c2ccccc2n1 do in these assays?
JMJD2A Tudor: -31%; HP1b binding inh: 8%; BAZ2B inh: inconclusive; Sfp PPTase inh: -17%; G9a block: 50µM*; L3MBTL1 inh: -3%

What do the screens show for `CCC(=O)N1CCc2cc(Br)cc(S(=O)(=O)CCC(=O)Nc3ccccc3C)c21`?
JMJD2A Tudor: -11%; HP1b binding inh: 16%; BAZ2B inh: 1%; G9a block: -6%[59 µM]

Results for COC(=O)c1cc2sc(C)cc2n1CC(=O)Nc1ccc(C)c(C)c1 ?
JMJD2A Tudor: -8%; HP1b binding inh: 23%; BAZ2B inh: -2%; G9a block: 1%[59 µM]

How did Cc1noc(C)c1-c1nc(N(C)Cc2ccco2)c2ccccc2n1 do in these assays?
Sfp PPTase inh: 79µM*; G9a block: -31%[0.501 µM]

Results for Cc1ccc(NC(=O)C2CCN(C(=O)[C@@H]3Cc4ccccc4CN3)CC2)c(C)c1 ?
JMJD2A Tudor: -32%; HP1b binding inh: 35%; BAZ2B inh: -12%; Sfp PPTase inh: 2%; G9a block: 45µM*
